Screens from PubChem BioAssay.
DT40 TDP1 no CPT – qHTS for Inhibitors of human tyrosyl-DNA phosphodiesterase 1 (TDP1): qHTS in cells in absence of CPT | DT40 Tdp1-/- hTDP1 cells, no CPT, ATP luminescence, 48 h | Potency, µM (doses to about 46.2 µM), usual class: inhibitors | hit rate 15% among 420,000; also: nearly all actives have a fitted effect of over 55% in size
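Readout: luminescence from CellTiter-Glo after 30 min in the dark at RT. Cells: DT40 Tdp1-/- with stable hTDP1, 400/well. Exposure: compounds alone, ≥48 hr, 37 °C.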
TDP1 cell CPT – DT40-hTDP1 cell growth loss with CPT; chicken DT40 Tdp1-/-;hTDP1 cells + 20 nM CPT, ATP luminescence, 48 h; Potency, µM (top dose mostly 46.2 µM), actives largely listed as inhibitors; hit rate 12% among 420,000; AID 686979; also: nearly all actives have a fitted effect of over 55% in size
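Cell growth measured by CellTiter-Glo luminescence after a minimum 48 h, 37 C compound exposure with 20 nM CPT in Tdp1-knockout DT40 cells stably expressing hTDP1, seeded 400/well; qHTS titration format.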
HT1080 IDH1KD tx – HT-1080 IDH1 knockdown cell toxicity (counter line); hit rate 2% among 360,000; Potency, µM (highest dose often 46.1 µM), hits mostly cytotoxic; AID 686971; HT-1080 IDH1 knockdown viability, ATP luminescence, 48 h
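In this qHTS, HT-1080 cells depleted of IDH1 are exposed for 48 h at 37 °C to compound titrations. Toxicity is scored from CellTiter-Glo luminescence, with DMSO as full viability and medium alone as none.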
ELG1 repair inh – ELG1-dependent DNA repair inhibition; HEK293T ELG1-luciferase reporter, luminescence, 16 h; DNA damage induced by 5-fluorouridine; Potency, µM (series often up to 46.1 µM), hits mostly inhibitors; hit rate 2.3% among 330,000; also: nearly all actives have a fitted effect of over 55% in size
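5-Fluorouridine DNA damage + compound/DMSO, 2,000 cells/well, 16 h, 37 °C/5% CO2. ONE-Glo, 30 min RT, luminescence. Readout = decrease in reporter signal.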
IL-1B inflam inh – inflammasome signaling inhibition, IL-1 beta readout | THP-1 LPS/ATP IL-1B secretion, AlphaLISA, 16 h; active compounds read low | activity change, % at 57.5 µM | hit rate 4.7% among 360,000 | AID 743279; in the data active = activity change below about -50%; inconclusive = mostly about -30% to -49%
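THP-1 cells pretreated 1 hr with compounds (up to 57.5 uM final), then stimulated with LPS (250 ng/mL final) plus ATP (1.25 mM final); secreted IL-1B measured by AlphaLISA after 16 hr, decreased signal indicating inhibition.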
HT1080NT lethal – kills 2HG-producing HT-1080-NT fibrosarcoma cells. hit rate 1.6% among 360,000. HT-1080-NT fibrosarcoma viability, CellTiter-Glo ATP luminescence, 48 h. AID 686970. Potency, µM (highest dose often 46.1 µM), usual class: cytotoxic;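 also: NT is the 2HG producing partner of a matched IDH1 knockdown line; nearly all actives have a fitted effect of over 55% in size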
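Luminescent CellTiter-Glo readout after 48 hours of compound exposure at 37 degrees C defined viability of HT-1080-NT cells. Activity was normalized to DMSO wells and cell-free media wells; concentration-response curves were fitted and assigned curve classes.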
Hits are given with their value; - = inactive; ? = inconclusive; . = no result shown; [ ] = another dose, or the depositor's remark. Shown are actives, neighbours in structure and some others; about 19% of the full set was active somewhere. Unless noted, calls follow the shape of the dose curve; as a rule, active = well fitted curve in the direction sought with a large enough effect; inconclusive = small, poorly fitted or top-dose-only effect, or another doubt; inactive = no such curve, though single readings can be large; an effect the other way counts as inactive or inconclusive.

SMILES	DT40 TDP1 no CPT	TDP1 cell CPT	HT1080 IDH1KD tx	ELG1 repair inh	IL-1B inflam inh	HT1080NT lethal
O=c1c2cc(F)ccc2[nH]c(=S)n1Cc1ccc(F)cc1	?	-	-	-	-	-
CC1CN(S(=O)(=O)c2cccc(C(=O)Nc3ccccc3N3CCCCC3)c2)CC(C)O1 (stereo unspecified)	13µM	16µM	-	-	-	-
COCCN1CCN(C(=O)c2cc(COc3ccc(F)cc3F)on2)CC1	-	-	-	-	-	-
CC(=O)Nc1ccc(CN2CCCN(C)CC2)cc1	-	-	-	-	-	-
COc1cccc(OC)c1C(=O)N=c1sc2cc(S(C)(=O)=O)ccc2n1C	-	-	-	-	-	-
COc1cc(OC)c2c(-c3cccc(-c4ccc(C(C)=O)cc4)c3)cc(=O)oc2c1	0.92µM	1.2µM	3.3µM	-	-	5.2µM
COc1ccc(N2CCc3c(C)nc4c(OC)cc(OC)cc4c32)cc1	15µM	23µM	23µM	?	.	?
O=C1CCCN1c1ccc(S(=O)(=O)Nc2ccc3c(c2)OCCO3)cc1	2.9µM	3.3µM	?	?	-	5µM
COc1cc(-c2nc(-c3cccc(Cl)c3)c(-c3ccccc3)[nH]2)cc(OC)c1OC	16.4µM	18.4µM	.	.	.	.
CCOc1ccc(C(=O)N/N=C/c2cccc3cccnc23)cc1	9.2µM	10µM	?	?	-	?
COc1cc(/C=N/Nc2nc3ccccc3[nH]2)cc(OC)c1O	3.7µM	4.1µM	?	-	-99	-
CC1CCc2cc(F)ccc2N1C(=O)CSc1nnc2c3ccccc3n(C)c2n1 (stereo unspecified)	21µM	18µM	-	?	-	-
O=[N+]([O-])c1ccc(N2CCN(c3cccc(Cl)c3)CC2)cn1	?	?	-	?	-	-
Cc1cc(C)c(OCCNCc2ccccc2)c(C)c1	?	?	-	-	-54.3	-
CCOC(=O)c1sc(-c2ccc(Cl)cc2Cl)nc1O	18.4µM	25.9µM	-	-	-	-
Cn1c(=O)c2c(nc(NCCCO)n2C/C=C/c2ccccc2)n(C)c1=O	18µM	18µM	-	12µM	-	-
Cc1ccc(-c2nc3sc(CCNS(=O)(=O)c4cc(F)ccc4F)c(C)n3n2)cc1	21µM	?	.	.	.	.
COc1ccccc1NS(=O)(=O)c1cccc(NS(=O)(=O)c2cc(C(=O)O)ccc2Cl)c1	-	-	-	.	-	-
Cn1c(=O)c2c(nc(N3CCc4ccccc4C3)n2Cc2ccc(Br)cc2)n(C)c1=O	-	-	-	-	-	-
O=C(Nc1cc(S(=O)(=O)N2CCOCC2)ccc1N1CCCCC1)c1ccccc1	21µM	?	-	?	?	-
COc1cc(NC(=O)c2ccc(Br)o2)ccc1NC(=O)C(C)C	-	-	-	?	?	-
CCn1c(SCC(=O)N/N=C/c2ccc(C)o2)nnc1-c1ccc(C(C)(C)C)cc1	?	?	-	-	-	-
Cc1nn(C)c(Oc2ccccc2)c1CCNS(=O)(=O)c1ccc(Cl)cc1	16µM	16µM	?	?	?	-
Cc1ccc(CNC(=O)c2cc3cc(C)ccc3n2C)cc1	-	-	.	.	.	.
COC(=O)C1CCN(Cc2ccc3c(c2)CN(C(=O)c2cc(C)nc(C)n2)CCO3)CC1	-	-[9.04 µM]	.	.	.	.
SMILES	DT40 TDP1 no CPT	TDP1 cell CPT	HT1080 IDH1KD tx	ELG1 repair inh	IL-1B inflam inh	HT1080NT lethal
COC(=O)[C@@]12C[C@@H](CC(=O)N3CCC(c4ccccc4)CC3)C(=O)N(CCc3ccc(OC)c(OC)c3)C1=CCC(C)(C)C2	?	?	-	.	-	-
CC(C)N(Cc1ccccc1)S(=O)(=O)N(C)C	-	-	-	-	-	-
CC(OC(=O)c1ccccc1NCCO)C(=O)NC1CCCCC1C (stereo unspecified)	-	-	-	-	-	-
CC(C)CC1(C(=O)NCc2cc(F)cc(C(F)(F)F)c2)C=CCN1C(=O)c1ccccc1 (stereo unspecified)	29µM	?	-	-	-	-
N#CCCN(C(=O)COC(=O)c1cc(=O)c2ccccc2o1)c1ccccc1	-	-	-	-	-	-
CSC1=C(C#N)C(c2ccc(Cl)cc2)C2=C(CC(C)(C)CC2=O)N1 (stereo unspecified)	0.92µM	0.92µM	8.2µM	18.4µM	-	-
CC(=O)Cn1c(N2CCC(Cc3ccccc3)CC2)nc2c1c(=O)[nH]c(=O)n2C	16.4µM	?	-	?	-	-
O=C(NCc1nnc2n1CCN(C(=O)/C=C/c1ccccc1)CC2)c1cccc(F)c1	-	-	.	.	.	.
Cc1cccc(C)c1NC(=O)CN(C)C(C)C(=O)NCC(=O)Nc1ccc(F)c(F)c1F (stereo unspecified)	-	-	-	-	-	-
CC(C)(C)c1ccc(S(=O)(=O)N2CCC(O)(c3ccc(Cl)cc3)CC2)cc1	18µM	?	-	?	-	?
c1ccn2c(c1)nc1c2nc2ccccn21	-	-	-	?	-	-
O=S(=O)(c1cccc(-c2nc3n(n2)Cc2ccccc2-3)c1)N1CCCC1	?	20.6µM	-	-	-	-
Cc1csc2c(N3CCN(S(=O)(=O)c4ccc(Cl)cc4)CC3)ncnc12	23.1µM	-	-	-	-	-
CCn1c2ccc(C)cc2c2nc3cc(C(=O)O)ccc3nc21	?	-	-	?	-	-
CCCOC(=O)c1cccc(NC(=O)c2cccnc2)c1	5.8µM	9.2µM	-	-	-	-
CCOc1ccc(NC(=O)C(C)C(Cc2ccc(C)cc2)C(=O)O)cc1 (stereo unspecified)	-	-	-	-	-	-
Cc1cc(Cl)ccc1NC(=S)NCc1ccc(Cl)cc1	23µM	?	-	-	-	-
Cc1ccc(C)c(C(=O)Nc2nc3ccccc3[nH]2)c1	2.3µM	?	-	?	-	-
COc1cc(OC)cc(-c2c(C#Cc3ccsc3)c3cc(-c4cnc(OC)nc4)ccc3n2C)c1	?	16µM	-	?	-	-
N#Cc1nc(Cc2cccc3ccccc23)oc1NCc1ccc(F)cc1	20.6µM	?	?	?	-	?
Cc1cccc(C(=O)Nc2cccc(C(=O)N/N=C/c3ccc4c(c3)OCO4)c2)c1	29.1µM	?	?	-	-	18.4µM
COc1ccccc1N(CC(=O)NCc1ccccc1C)S(=O)(=O)c1ccc(C)cc1	?	?	-	?	-	-
